Shiga inhibitor: A qHTS for Small Molecule Inhibitors of Shiga Toxin. 9.2% of 290,000 active. inhibition, % at 38.7 µM. AID 2315, 2010. Vero cells, Shiga toxin protein synthesis inhibition reporter; in the data active means inhibition mostly above about 28%, no sharp cut-off; inactive means mostly below about 43%
HCMV antiviral: qHTS Assay for inhibitors of the human cytomegalovirus (HCMV). activity change, negative = inhibition, % at 57.5 µM. 4.5% of 410,000 active. HFF cells, HCMV-luciferase reporter, 72 h; active compounds read low. AID 1259415, 2018; in the data active means activity change below about -60%; inconclusive means no clear call, values can overlap the other calls; inactive means above about -39%
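Compounds were evaluated in HFFs infected with an HCMV luciferase reporter virus (MOI 1 PFU/cell). Luciferase in lysates collected 72 h post infection served as the replication measure.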
Pf growth 48h: Primary qHTS for delayed death inhibitors of the malarial parasite plastid, 48 hour incubation | P. falciparum luciferase growth in erythrocytes, 48 h | 5.9% of 310,000 active | Potency, µM (titrated, usually from 28.7 µM), hits mostly inhibitors
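Parasite viability was followed by luminescence of a genomically integrated firefly luciferase. Cultures held 0.1% parasitemia at 2% hematocrit (final), incubated under 5% CO2 at 37 C.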
HCV inh: qHTS Assay for Inhibitors of Hepatitis C Virus (HCV); Huh7.5.1 HCVcc-Cre infection, luciferase reporter, 44 h; Potency, µM (series often up to 41.8 µM), usual class: inhibitors; 3.4% of 340,000 active
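Whole-lifecycle infectious HCVcc-Cre system; cells 1,000/well, compound then virus (~0.5 moi) added 4 h after plating, 44 h culture. Luciferase read 15 sec following 15 min substrate incubation, room temp.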
Pf growth 96h: Primary qHTS for delayed death inhibitors of the malarial parasite plastid, 96 hour incubation; AID 504834, 2011; Potency, µM (top dose mostly 28.7 µM), usual class: inhibitors; 6.9% of 320,000 active; P. falciparum luciferase reporter growth, 96 h
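Readout is luminescence from an integrated firefly luciferase in P. falciparum. Red cells, 2% hematocrit and 0.05% parasitemia final, were cultured with compound through two parasite generations (96 hours) at 37 C, 5% CO2.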
Cycloheximide cs: Cycloheximide Counterscreen for Small Molecule Inhibitors of Shiga Toxin; cell reporter, cycloheximide protein synthesis inhibition counterscreen; max response, %; 12% of 300,000 active; in the data active means max response mostly above about 13%, no sharp cut-off; inactive means mostly below about 14%; further: read at 38.3 µM for the half of the compounds with a filed dose
Hits are given with their value; ! = not active in a repeat; [ ] = dose if it differs, or a comment. Most compounds without a hit are left out; they make up all but 21% or so of the library. Unless noted, the call rests on the fitted dose curve; in most records, active means well fitted inhibition curve with a large enough effect; inconclusive means small, poorly fitted or top-dose-only effect, or another doubt; inactive means no such curve, though single readings can be large or run the other way.

COC(=O)C(=Cc1ccccc1[N+](=O)[O-])C(=O)OC was read as Shiga inhibitor inactive, HCMV antiviral -95.9, Pf growth 48h inconclusive, HCV inh inconclusive, Pf growth 96h 9.28µM and Cycloheximide cs inactive.
For COc1ccc(C2CC(O)(c3ccccc3)Oc3cc(OC)c(OC)c(OC)c32)cc1 (stereo not drawn) the results were Shiga inhibitor inactive, HCMV antiviral inactive, Pf growth 48h 10µM, HCV inh inactive, Pf growth 96h 10µM and Cycloheximide cs 20!.
For O=[N+]([O-])c1ccc(N2CCCCC2)nc1N1CCCCC1 the results were Shiga inhibitor inactive, HCMV antiviral inactive, Pf growth 48h 2.1µM, HCV inh inactive, Pf growth 96h 3.3µM and Cycloheximide cs inactive.
Screening OC[C@@H]1CN(Cc2ccc(F)cc2)C[C@H](n2cnc3c(NCc4ccncc4)ncnc32)O1 returned HCMV antiviral inactive.
Screening COc1cccc(-n2cc(C(=O)Nc3cccc(C(F)(F)F)c3)c3ccccc3c2=O)c1 returned HCMV antiviral inactive.
For Cc1nn(Cc2ccc(C(=O)Nc3ccccc3F)cc2)c(C)c1Cl the results were Shiga inhibitor inactive, HCMV antiviral -62, Pf growth 48h inconclusive, HCV inh inactive, Pf growth 96h inconclusive and Cycloheximide cs inactive.
Screening Cc1cc(NC(=O)Cn2c(=O)nc(-c3ccccc3F)c3cc(Cl)ccc32)ccc1Br returned HCMV antiviral inactive.
COc1ccc(NS(=O)(=O)c2csc(C(N)=O)c2)cc1 was read as Shiga inhibitor inactive, HCMV antiviral inactive, Pf growth 48h 7.4µM, HCV inh inactive, Pf growth 96h inconclusive and Cycloheximide cs inactive.
CCCCN(C)CC(O)Cn1cc(/C=C/C(=O)c2cccs2)c2ccccc21 (stereo not drawn) was read as Shiga inhibitor inactive, Pf growth 48h 8.3µM, HCV inh inconclusive, Pf growth 96h 4.1µM and Cycloheximide cs inactive.
Screening CCOC(=O)c1[nH]c(C)c(CCC(=O)N2CCN(c3cc(Cl)ccc3C)CC2)c1C returned HCMV antiviral inactive.
For O=C(C1CCN(S(=O)(=O)c2ccccc2)CC1)N1CCc2ccccc21 the results were Shiga inhibitor inactive, HCMV antiviral inactive, Pf growth 48h inactive, HCV inh inactive, Pf growth 96h inconclusive and Cycloheximide cs inactive.
`CC(C)Oc1ccc(C2C(C(=O)c3ccco3)=C(O)C(=O)N2Cc2cccnc2)cc1` (stereo not drawn) gave Shiga inhibitor 45, HCMV antiviral inactive, Pf growth 48h inactive, HCV inh inactive and Cycloheximide cs 35.
Screening COc1ccc(C2(C)C(C#N)C(=O)NC(=O)C2C#N)cc1 (stereo not drawn) returned HCMV antiviral inactive and HCV inh inactive.
`CCn1c(CNC(=O)c2cccs2)nnc1SCC(=O)Nc1ccc(Cl)cc1` gave Shiga inhibitor inactive, HCMV antiviral inactive, Pf growth 48h 10µM, HCV inh inactive, Pf growth 96h 9.3µM and Cycloheximide cs inactive.
Screening Cc1ccc(C)c(NC(=O)Cn2c(SCC(=O)NCc3ccccc3)nc3ccccc32)c1 returned HCMV antiviral inactive.
C=C(C)CNC(=S)N/N=C1\CCCCc2ccccc21 was read as Shiga inhibitor inactive, HCMV antiviral -61, Pf growth 48h inconclusive, HCV inh inactive, Pf growth 96h 15µM and Cycloheximide cs inactive.
O=[N+]([O-])c1ccc(/C=N/N/C(=N/c2ccccn2)c2ccccn2)cc1 was read as Shiga inhibitor inactive, HCMV antiviral inactive, Pf growth 48h inactive, HCV inh inactive, Pf growth 96h inactive and Cycloheximide cs 40.
`Cc1c(C(=O)Nc2ccccc2)csc1-c1ccccc1` gave Shiga inhibitor 39.9, HCMV antiviral inactive, Pf growth 48h inactive, HCV inh inconclusive, Pf growth 96h inconclusive and Cycloheximide cs 36.1.
For CCO/N=C(\N)c1[nH]ncc1Br the results were Shiga inhibitor inactive, HCMV antiviral inactive, Pf growth 48h inactive, HCV inh inactive, Pf growth 96h inactive and Cycloheximide cs inactive.
`CCN1C(=O)CC(C(C)C)N(C2CCCC2)c2nc(Nc3ccc(C(=O)NC4CCN(C)CC4)cc3OC)ncc21` (stereo not drawn) gave HCV inh inactive[8.37 µM].
Cc1cc(C)cc(NC(=O)CCN2C(=O)c3ccccc3Sc3ncccc32)c1 was read as HCMV antiviral -61.
`C/C(=N/NS(=O)(=O)c1ccc(C)cc1C)c1c[nH]c2ccccc12` gave Shiga inhibitor inactive, HCMV antiviral inconclusive, Pf growth 48h inactive, HCV inh inconclusive, Pf growth 96h inactive and Cycloheximide cs inactive.
Screening CCc1ccccc1NC(=O)CSc1ncc(S(=O)(=O)c2ccc(C(C)C)cc2)c(N)n1 returned HCMV antiviral inactive.
For COc1ccccc1-c1nc(S(=O)(=O)c2ccccc2)c(N2CCC(C)CC2)o1 the results were HCMV antiviral inactive.
Cc1ccc(C2C(=O)N(C3CCCCCC3)CC(=O)N2CCC2=CCCCC2)cc1 (stereo not drawn) was read as HCMV antiviral -63.
Screening CC(=O)c1cccc(NC(=O)NCCc2ccc(Cl)cc2)c1 returned Shiga inhibitor 38.0, HCMV antiviral inactive, Pf growth 48h inactive, HCV inh inactive, Pf growth 96h inactive and Cycloheximide cs inactive.
`CCOC(=O)C1=C(C)NC2=C(C(=O)CCC2)C1c1ccsc1` (stereo not drawn) gave Shiga inhibitor inactive, Pf growth 48h inactive, Pf growth 96h inactive and Cycloheximide cs inactive.
`CC(C)c1ccc(NC(=O)C2CC(=O)Nc3nc4ccccc4n32)cc1` (stereo not drawn) gave Shiga inhibitor inactive, HCMV antiviral inactive, Pf growth 48h inactive, HCV inh inactive, Pf growth 96h inactive and Cycloheximide cs 23.
`Cc1ccc(-c2nnc(Cc3ccc([N+](=O)[O-])cc3)o2)cc1` gave Shiga inhibitor 69, HCMV antiviral inactive, Pf growth 48h inactive, HCV inh inactive, Pf growth 96h inactive and Cycloheximide cs 56.
`COc1cc(C2=Nc3ccc(Br)cc3C(c3ccccc3)N2CC(=O)NN)cc(OC)c1OC` (stereo not drawn) gave Shiga inhibitor inactive, HCMV antiviral inconclusive, Pf growth 48h 8.3µM, HCV inh inactive, Pf growth 96h inconclusive and Cycloheximide cs inactive.
CCOC(=O)C1CSCCS(=O)(=O)N1Cc1ccccc1F (stereo not drawn) was read as HCMV antiviral inactive.
`CC(C(=O)N(C)C1CCS(=O)(=O)C1)N1C(=O)/C(=C/c2ccco2)SC1=S` (stereo not drawn) gave Shiga inhibitor inactive, HCMV antiviral -93.1, Pf growth 48h inactive, HCV inh inactive, Pf growth 96h inconclusive and Cycloheximide cs inactive.
